Test results reported in PubChem BioAssay.
For some of these results: Measured potencies and affinities stand elsewhere. Active and inactive are the calls of the source. Unless noted, no rule for the calls is given here.

Assays:
[1] = antimalarial activity against Dd2 strain (AID 2302;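 active = growth inhibition above 50% at the single 2 µM test dose, taken to imply half-maximal potency below 2 µM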;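 also: 0% = DMSO untreated growth and 100% = chloroquine plus artemisinin killed control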); details: P. falciparum Dd2 in RBCs, LDH growth readout, 72 h; at 2 µM; hits give high values
[2] = HepG2 cytotoxicity, primary screen, cytotoxicity control for P. falciparum antimalarial project, cell-based, ATP luminescence (AID 2303;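 active = inhibition above 50%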;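 also: 0% = DMSO wells and 100% = digitonin-killed cells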); details: HepG2 viability, 24-48 h, at 10 µM, hits give high values
[3] = biological target: L-lactate dehydrogenase (Plasmodium falciparum (isolate CDC / Honduras)) (UniProt Q27743); assay: PfLDH activity inhibition – cell lysate, 3D7 strain, counter-screen for P. falciparum growth inhibition project (AID 2304);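 also: 0% = vehicle and 100% = reference inhibitor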; details: P. falciparum 3D7 crude extract, LDH APAD/NBT absorbance; at 2 µM; hits give high values
Sequence of L-lactate dehydrogenase (Plasmodium falciparum (isolate CDC / Honduras)) (Q27743 whole entry, looked up): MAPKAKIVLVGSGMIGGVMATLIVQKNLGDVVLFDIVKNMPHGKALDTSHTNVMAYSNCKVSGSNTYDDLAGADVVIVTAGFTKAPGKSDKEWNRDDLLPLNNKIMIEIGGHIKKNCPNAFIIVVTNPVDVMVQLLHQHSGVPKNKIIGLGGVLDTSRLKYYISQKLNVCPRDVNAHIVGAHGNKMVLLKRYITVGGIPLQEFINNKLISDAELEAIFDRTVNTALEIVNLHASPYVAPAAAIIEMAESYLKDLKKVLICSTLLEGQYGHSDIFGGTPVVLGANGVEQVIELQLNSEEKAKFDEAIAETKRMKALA

[4] = inhibition of 3D7 malaria parasite growth – strain 3D7 (AID 2306);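 also: 0% = DMSO wells and 100% = chloroquine plus artemisinin control wells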; details: P. falciparum 3D7 erythrocytic growth, LDH absorbance, 72 h; at 2 µM; hits give high values
[5] = biological target: Calcium-dependent protein kinase 1 (Plasmodium falciparum (isolate 3D7)) (UniProt P62344); assay: PfCDPK1 kinase inhibitors, biochemical, TCAMS library (AID 1159585; cut-off not given, nearly all actives have IC50 up to about 0.98 µM;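 also: inhibitors leave more ATP so luminescence rises with inhibition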); details: recombinant PfCDPK1, Kinase-Glo ATP depletion luminescence
Sequence of Calcium-dependent protein kinase 1 (Plasmodium falciparum (isolate 3D7)) (P62344 whole entry, looked up): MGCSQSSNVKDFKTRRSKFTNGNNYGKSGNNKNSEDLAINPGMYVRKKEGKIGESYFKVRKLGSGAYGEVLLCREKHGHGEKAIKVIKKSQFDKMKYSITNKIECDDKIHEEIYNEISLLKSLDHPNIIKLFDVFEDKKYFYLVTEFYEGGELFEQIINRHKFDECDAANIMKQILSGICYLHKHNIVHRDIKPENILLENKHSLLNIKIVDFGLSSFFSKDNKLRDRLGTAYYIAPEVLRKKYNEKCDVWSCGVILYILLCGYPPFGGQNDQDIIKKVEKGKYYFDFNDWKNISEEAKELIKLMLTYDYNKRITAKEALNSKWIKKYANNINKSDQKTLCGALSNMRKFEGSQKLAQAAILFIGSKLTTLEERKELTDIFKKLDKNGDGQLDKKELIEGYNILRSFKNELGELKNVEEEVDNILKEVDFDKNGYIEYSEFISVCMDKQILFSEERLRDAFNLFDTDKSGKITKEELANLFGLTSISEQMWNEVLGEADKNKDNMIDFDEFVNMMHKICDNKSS

[6] = biological target: Plasmodium falciparum protein kinase 6 (PK6, PF3D7_1337100) (UniProt Q8IDW1); assay: PfPK6 kinase inhibitors, biochemical, TCAMS library (AID 1159586); details: recombinant PfPK6, Kinase-Glo ATP depletion luminescence
Sequence of Plasmodium falciparum protein kinase 6 (PK6, PF3D7_1337100) (Q8IDW1 1-305): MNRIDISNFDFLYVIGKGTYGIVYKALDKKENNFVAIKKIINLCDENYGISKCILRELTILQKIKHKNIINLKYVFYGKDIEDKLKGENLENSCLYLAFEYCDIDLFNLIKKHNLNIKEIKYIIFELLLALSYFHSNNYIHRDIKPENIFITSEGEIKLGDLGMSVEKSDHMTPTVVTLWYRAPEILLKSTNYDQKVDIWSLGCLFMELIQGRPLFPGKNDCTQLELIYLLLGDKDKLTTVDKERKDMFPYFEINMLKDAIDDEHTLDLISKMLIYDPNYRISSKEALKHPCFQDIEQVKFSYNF

[7] = biological target: Protein kinase 7 (PK7), Plasmodium falciparum 3D7 (PF3D7_0213400) (UniProt Q7YTF7); assay: inhibition of Plasmodium PK7 catalytic activity – biochemical, TCAMS antimalarial set, Kinase-Glo luminescence (AID 1159587); details: recombinant PfPK7, Kinase-Glo ATP depletion luminescence
Sequence of Protein kinase 7 (PK7), Plasmodium falciparum 3D7 (PF3D7_0213400) (Q7YTF7 1-343): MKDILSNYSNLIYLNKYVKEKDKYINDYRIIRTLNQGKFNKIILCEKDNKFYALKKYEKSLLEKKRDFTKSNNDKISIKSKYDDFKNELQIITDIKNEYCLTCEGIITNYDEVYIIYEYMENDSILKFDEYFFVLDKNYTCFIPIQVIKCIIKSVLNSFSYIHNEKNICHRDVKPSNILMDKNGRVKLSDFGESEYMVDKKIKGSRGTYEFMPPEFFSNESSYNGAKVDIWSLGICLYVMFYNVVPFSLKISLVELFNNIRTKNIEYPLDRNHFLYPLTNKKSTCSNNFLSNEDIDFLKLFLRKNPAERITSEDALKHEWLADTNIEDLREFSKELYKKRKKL

[8] = biological target: Calcium-dependent protein kinase 4 (Plasmodium falciparum (isolate 3D7)) (UniProt Q8IBS5); assay: PfCDPK4 kinase inhibitors, biochemical, TCAMS library (AID 1159588; cut-off not given, nearly all actives have IC50 up to about 0.91 µM); details: recombinant PfCDPK4, Kinase-Glo ATP depletion luminescence
Sequence of Calcium-dependent protein kinase 4 (Plasmodium falciparum (isolate 3D7)) (Q8IBS5 whole entry, looked up): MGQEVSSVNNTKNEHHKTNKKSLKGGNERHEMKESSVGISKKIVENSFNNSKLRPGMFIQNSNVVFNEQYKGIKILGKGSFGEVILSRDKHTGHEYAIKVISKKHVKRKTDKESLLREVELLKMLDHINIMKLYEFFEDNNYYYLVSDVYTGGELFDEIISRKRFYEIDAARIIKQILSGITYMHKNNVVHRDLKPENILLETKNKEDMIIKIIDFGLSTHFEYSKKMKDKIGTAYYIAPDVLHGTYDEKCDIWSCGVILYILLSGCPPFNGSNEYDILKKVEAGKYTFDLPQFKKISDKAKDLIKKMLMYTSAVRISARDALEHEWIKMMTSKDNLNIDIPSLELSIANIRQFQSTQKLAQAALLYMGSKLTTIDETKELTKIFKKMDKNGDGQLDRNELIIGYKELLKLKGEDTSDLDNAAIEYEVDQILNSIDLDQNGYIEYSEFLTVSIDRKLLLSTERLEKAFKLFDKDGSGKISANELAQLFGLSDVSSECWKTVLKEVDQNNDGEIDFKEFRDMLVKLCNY

CS(=O)(=O)c1ccc(-c2cncc(Nc3cccc([N+](=O)[O-])c3)c2)cc1
inactive: inhibition [2] 6% | inhibition [3] -1% | outcome [5] | outcome [6] | outcome [7] | outcome [8]
active: growth inhibition [1] 70% | growth inhibition [4] 97%

Cc1ccc(CN2CCC(Oc3cccc(NC(=O)c4ccc(C(F)(F)F)cc4)c3)CC2)cc1
inactive: growth inhibition [1] 15% | inhibition [2] 37% | inhibition [3] -1% | outcome [5] | outcome [6] | outcome [7] | outcome [8]
active: growth inhibition [4] 92%

CN(C)c1cc(C(=O)N[C@@H](Cc2ccccc2)[C@H](O)CNC2CCCCC2)cc2[nH]ccc12
active: growth inhibition [1] 97% | growth inhibition [4] 98%
inactive: inhibition [2] 10% | inhibition [3] 3% | outcome [5] | outcome [6] | outcome [7] | outcome [8]

COc1cccc(CN2CCC(C(=O)Nc3ccc(-c4nc5ccccc5[nH]4)cc3)CC2)c1
active: growth inhibition [1] 84% | growth inhibition [4] 101%
inactive: inhibition [2] 9% | inhibition [3] -3% | outcome [5] | outcome [6] | outcome [7] | outcome [8]

CN(C)CCn1cc(C(=O)c2cc(Cl)ccc2O)cc1-c1nc2ccccc2c(=O)[nH]1
active: growth inhibition [1] 87% | growth inhibition [4] 99%
inactive: inhibition [2] 16% | inhibition [3] -3% | outcome [5] | outcome [6] | outcome [7] | outcome [8]

CN(C)C(CNc1ncnc2cc(Cl)ccc12)Cc1ccccc1 (stereo not given)
active: growth inhibition [1] 88% | growth inhibition [4] 96%
inactive: inhibition [2] 13% | inhibition [3] -4% | outcome [5] | outcome [6] | outcome [7] | outcome [8]

COc1cc(NCCCNCc2cn(Cc3cc(Br)cc(Br)c3)c3ccccc23)nc2ccccc12
inactive: inhibition [3] 4% | outcome [5] | outcome [6] | outcome [7] | outcome [8]
active: growth inhibition [1] 85% | inhibition [2] 99% | growth inhibition [4] 100%

COc1ccc2nccc(N3CCN(CCNCc4ccc5c(n4)NC(=O)CO5)CC3)c2c1
active: growth inhibition [4] 92%
inactive: growth inhibition [1] 5% | inhibition [2] 18% | inhibition [3] 5% | outcome [5] | outcome [6] | outcome [7] | outcome [8]

NC1=NC2(CCCCC2)N(Cc2ccc(Cl)c(Cl)c2)C(N)=N1
active: growth inhibition [1] 76% | growth inhibition [4] 86%
inactive: inhibition [2] 22% | inhibition [3] -3% | outcome [5] | outcome [6] | outcome [7] | outcome [8]

COc1ccc(CNCc2ccc(F)cc2)cc1-c1ccc(S(=O)(=O)NCCN2CCCC2)s1
active: growth inhibition [1] 65% | inhibition [2] 61% | growth inhibition [4] 101%
inactive: inhibition [3] -1% | outcome [5] | outcome [6] | outcome [7] | outcome [8]

CCCC[C@H](NC(=O)OC(C)(C)C)C(=O)Nc1ccc(Cc2ccc(NC(=O)[C@H](CCCC)NC(=O)OC(C)(C)C)cc2)cc1
inactive: inhibition [2] 5% | inhibition [3] 3% | outcome [5] | outcome [6] | outcome [7] | outcome [8]
active: growth inhibition [1] 71% | growth inhibition [4] 95%

CCN1C(=O)N(CCC(C)C)C2(CCN(Cc3ccc(OC)cc3O)CC2)C1=O
inactive: inhibition [2] 13% | inhibition [3] 4% | outcome [5] | outcome [6] | outcome [7] | outcome [8]
active: growth inhibition [1] 77% | growth inhibition [4] 89%

COc1cc2nc(N3CCC(CNC(=O)c4ccc(-c5ccc(C(=O)N(C)C)cc5)c(OCCO)c4)CC3)nc(N)c2cc1OC
active: growth inhibition [4] 96%
inactive: growth inhibition [1] 18% | inhibition [2] 10% | inhibition [3] -3% | outcome [5] | outcome [6] | outcome [7] | outcome [8]

O=C(Nc1cccc(-c2cccc(F)c2)c1)C1CCN(Cc2ccc(O)cc2)CC1
active: growth inhibition [4] 87%
inactive: growth inhibition [1] 2% | inhibition [2] 13% | inhibition [3] 3% | outcome [5] | outcome [6] | outcome [7] | outcome [8]

COc1cc(CNC[C@@H](O)[C@H](Cc2ccccc2)NC(=O)c2cc(C3CCCC3)cc(N3CCCC3=O)c2)cc(OC)c1
active: growth inhibition [1] 76% | growth inhibition [4] 97%
inactive: inhibition [2] 16% | inhibition [3] 6% | outcome [5] | outcome [6] | outcome [7] | outcome [8]

Cc1cc(N2CCCC2)nc(Nc2ccc(NC(=O)c3cccc(F)c3)cc2)n1
active: growth inhibition [4] 97%
inactive: growth inhibition [1] 28% | inhibition [2] 39% | inhibition [3] -3% | outcome [5] | outcome [6] | outcome [7] | outcome [8]

NC(=O)C1CCN(Cc2ccc(-c3cccc(-c4nc5ccc(F)cc5[nH]4)c3)cc2)CC1
inactive: growth inhibition [1] 3% | inhibition [2] 10% | inhibition [3] -8% | outcome [5] | outcome [6] | outcome [7] | outcome [8]
active: growth inhibition [4] 90%

COc1ccc(Oc2ccc(-c3c(C)[nH]c(C)c(Cl)c3=O)cc2)cc1
inactive: inhibition [2] -2% | inhibition [3] -3% | outcome [5] | outcome [6] | outcome [7] | outcome [8]
active: growth inhibition [1] 97% | growth inhibition [4] 97%

CO/C(=C\C=C\c1cc2cc(Cl)c(Cl)cc2[nH]1)C(=O)NCCCN1CCN(c2ccncc2)CC1
active: growth inhibition [1] 96% | growth inhibition [4] 98%
inactive: inhibition [2] 12% | inhibition [3] 4% | outcome [5] | outcome [6] | outcome [7] | outcome [8]

NCc1cccc(-c2ccc(CNC3CCN(Cc4ccccc4)CC3)cc2)c1
active: growth inhibition [4] 95%
inactive: growth inhibition [1] 3% | inhibition [2] 2% | inhibition [3] 0% | outcome [5] | outcome [6] | outcome [7] | outcome [8]
